Laboratory results from PubChem BioAssay (Tox21).
“And” between values parts separate entries of the source, which are not always exact repeats. Identical values can stand only once. Inconclusive results are not listed. A call without a number means that no potency is given here. More than one record can exist for a structure, and the calls need not agree. The source made the active and inactive calls. Unless noted, calls follow the shape of the full dose curve.

Experiments:
[1] = Nuclear factor erythroid 2-related factor 2/antioxidant responsive element (Nrf2/ARE) small molecule agonists: qHTS cell viability counter screen in human keratinocytes (AID 1919968; active = well fitted curve in the direction sought with a large enough effect in the repeat runs; an effect the other way counts as inactive or inconclusive; also: nearly all actives have a fitted effect of over 55% in size; also: potency is read from the fitted curve at half-maximal effect)
In short: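 CellTiter-Fluor fluorescence, read 1 h after reagent, gave viability in the same wells as the ARE-luciferase assay. KeratinoSens cells (1,500/well) had 23 h compound exposure at 37 C/5% CO2 following 5 h plating.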

[2] = Nuclear factor erythroid 2-related factor 2/antioxidant responsive element (Nrf2/ARE) small molecule agonists: luciferase reporter gene qHTS assay in human keratinocytes (AID 1919969); also: nearly all actives have a fitted effect of over 35% in size; also: potency is read from the fitted curve at half-maximal effect
[3] = molecular target: Gonadotropin-releasing hormone receptor (Homo sapiens) (UniProt P30968); assay: Human gonadotropin-releasing hormone receptor (GnRHR) small molecule agonists, calcium flux assay in GnRHR-HEK293 cells (AID 1920063); also: nearly all actives have a fitted effect of over 35% in size
Sequence of Gonadotropin-releasing hormone receptor (Homo sapiens) (P30968 whole entry, looked up): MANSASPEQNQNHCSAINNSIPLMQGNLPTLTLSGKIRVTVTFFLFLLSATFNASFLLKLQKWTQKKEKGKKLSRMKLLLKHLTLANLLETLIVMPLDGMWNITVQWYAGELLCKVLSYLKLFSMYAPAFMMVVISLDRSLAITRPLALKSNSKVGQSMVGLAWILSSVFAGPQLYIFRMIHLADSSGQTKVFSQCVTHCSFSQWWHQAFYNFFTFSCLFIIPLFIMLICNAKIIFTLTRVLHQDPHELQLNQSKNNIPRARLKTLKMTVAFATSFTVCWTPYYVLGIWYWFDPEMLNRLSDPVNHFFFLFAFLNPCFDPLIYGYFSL
In short: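 Agonist mode: compounds at 15 concentrations, in triplicate, went onto calcium dye-loaded GnRHR-HEK293 cells. Intracellular calcium was then followed as 480/540 nm fluorescence at 1 s intervals over 3 min.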

[4] = molecular target: KiSS-1 receptor (Homo sapiens) (UniProt Q969F8); assay: Human kisspeptin (KISS1R) small molecule agonists, calcium flux assay in KISS1R-HEK293 cells (AID 1920064; active = well fitted curve in the direction sought with a large enough effect in the repeat runs; an effect the other way counts as inactive or inconclusive)
Sequence of KiSS-1 receptor (Homo sapiens) (Q969F8 whole entry, looked up): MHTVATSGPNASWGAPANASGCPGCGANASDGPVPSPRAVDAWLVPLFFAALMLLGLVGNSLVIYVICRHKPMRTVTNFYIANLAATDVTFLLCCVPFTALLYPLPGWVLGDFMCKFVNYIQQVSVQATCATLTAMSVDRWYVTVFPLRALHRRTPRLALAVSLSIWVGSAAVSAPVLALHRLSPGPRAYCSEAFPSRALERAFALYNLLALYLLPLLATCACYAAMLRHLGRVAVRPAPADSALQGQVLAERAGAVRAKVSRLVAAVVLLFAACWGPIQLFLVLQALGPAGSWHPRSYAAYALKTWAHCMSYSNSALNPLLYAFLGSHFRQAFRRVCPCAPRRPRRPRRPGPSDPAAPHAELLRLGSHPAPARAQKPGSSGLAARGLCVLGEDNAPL
In short: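 Agonist mode: intracellular calcium rise tracked at 1 s intervals over 3 min (480/540 nm) immediately after compound addition to dye-loaded KISS1R-HEK293 stable cells. Each compound tested at 15 concentrations in triplicate.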

[5] = G protein-coupled receptor (GPCR) small molecule agonists, calcium flux assay: HEK293 wild type cell line counter screen (AID 1920065)
In short: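 Calcium flux counter screen: compound added in agonist mode at 15 concentrations in triplicate to dye-loaded parental HEK293 cells. Fluorescence (480/540) read kinetically for 3 min; ATP served as positive control.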

[6] = p53 small molecule agonists, cell-based qHTS assay: qHTS cell viability counter screen (AID 1963581); also: nearly all actives have a fitted effect of over 45% in size; also: potency is read from the fitted curve at half-maximal effect
In short: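 Counter screen read by CellTiter-Glo luminescence (ATP content, 30 min at room temperature), run in the same wells as the beta-lactamase reporter read. HCT-116 p53RE-bla cells saw compounds for 16 h at 37 C.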

[7] = p53 small molecule agonists, cell-based qHTS assay (AID 1963582; active = well fitted activation curve with a large enough effect in the signal ratio in the repeat runs, not every such curve was filed as active; the % refers to the signal ratio)
In short: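 Read-out is beta-lactamase FRET fluorescence after 2 h at room temperature with LiveBLAzer B/G substrate. p53 response element-bla cells were treated 16 h at 37 C with compounds in DMSO, added 5 h after seeding.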

[8] = molecular target: 5-hydroxytryptamine receptor 2A (Homo sapiens) (UniProt P28223); assay: 5-hydroxytryptamine receptor 2A (HTR2A) small molecule antagonists, cell-based qHTS assay (AID 1963586); also: nearly all actives have a fitted effect of over 45% in size
Sequence of 5-hydroxytryptamine receptor 2A (Homo sapiens) (P28223 whole entry, looked up): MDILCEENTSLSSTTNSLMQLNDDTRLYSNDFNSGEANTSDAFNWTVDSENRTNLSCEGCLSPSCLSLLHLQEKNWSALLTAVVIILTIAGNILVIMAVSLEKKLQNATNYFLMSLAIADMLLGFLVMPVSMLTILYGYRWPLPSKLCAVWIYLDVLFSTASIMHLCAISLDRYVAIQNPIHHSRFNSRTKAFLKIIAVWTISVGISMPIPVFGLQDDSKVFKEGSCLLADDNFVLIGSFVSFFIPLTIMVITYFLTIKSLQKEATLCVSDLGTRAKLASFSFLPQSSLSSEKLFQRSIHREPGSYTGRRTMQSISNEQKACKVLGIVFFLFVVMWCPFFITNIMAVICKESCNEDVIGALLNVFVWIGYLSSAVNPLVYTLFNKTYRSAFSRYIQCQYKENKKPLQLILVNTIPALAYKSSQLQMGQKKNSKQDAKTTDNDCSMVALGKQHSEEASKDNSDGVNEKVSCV
In short: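 CHO cells stably expressing human HTR2A were plated for 18 h at 37 C, then loaded with calcium dye for 1 h. Compounds were preincubated 5 min at room temperature before DOI (4 nM solution) was added. Kinetic fluorescence was read for 3 min.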

[9] = molecular target: 5-hydroxytryptamine receptor 2A (Homo sapiens) (UniProt P28223); assay: 5-hydroxytryptamine receptor 2A (HTR2A) small molecule agonists, cell-based qHTS assay (AID 1963587); also: nearly all actives have a fitted effect of over 30% in size
In short: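 HTR2A-CHO cells, plated 18 h at 37 C/5% CO2, dye-loaded 1 h at 37 C; compounds in DMSO added by pin tool (agonist mode). Intracellular calcium flux read as kinetic fluorescence on FDSS over 2 min at 1 s intervals.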

[10] = molecular target: Muscarinic acetylcholine receptor M1 (Homo sapiens) (UniProt P11229); assay: Cholinergic receptor muscarinic 1 (CHRM1) small molecule antagonists, cell-based qHTS assay (AID 1963588); also: nearly all actives have a fitted effect of over 40% in size; also: potency is read from the fitted curve at half-maximal effect
Sequence of Muscarinic acetylcholine receptor M1 (Homo sapiens) (P11229 whole entry, looked up): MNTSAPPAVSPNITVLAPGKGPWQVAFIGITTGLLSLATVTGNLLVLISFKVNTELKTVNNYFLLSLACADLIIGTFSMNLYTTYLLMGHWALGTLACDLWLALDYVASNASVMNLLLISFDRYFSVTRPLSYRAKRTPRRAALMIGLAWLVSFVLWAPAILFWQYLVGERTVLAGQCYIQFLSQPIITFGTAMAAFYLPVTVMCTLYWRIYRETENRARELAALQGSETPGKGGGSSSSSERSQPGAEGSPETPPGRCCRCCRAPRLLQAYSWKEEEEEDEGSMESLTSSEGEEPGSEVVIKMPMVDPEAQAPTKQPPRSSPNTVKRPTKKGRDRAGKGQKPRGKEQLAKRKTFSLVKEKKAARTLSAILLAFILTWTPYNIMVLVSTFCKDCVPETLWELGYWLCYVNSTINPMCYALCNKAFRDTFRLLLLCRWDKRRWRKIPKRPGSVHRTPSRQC
In short: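 Compounds were tested at 15 concentrations in three independent runs. Dye-loaded CHRM1-CHO cells were exposed 5 min at room temperature before stimulation by acetylcholine added at 50nM. Intracellular calcium was read kinetically on FDSS for 3 min.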

[11] = molecular target: Muscarinic acetylcholine receptor M1 (Homo sapiens) (UniProt P11229); assay: Cholinergic receptor muscarinic 1 (CHRM1) small molecule agonists, cell-based qHTS assay (AID 1963589); also: nearly all actives have a fitted effect of over 35% in size
In short: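 Agonist-mode calcium-flux screen: compounds at 15 concentrations, three independent runs, were pin-transferred onto dye-loaded human CHRM1-CHO cells. Fluorescence was then recorded kinetically every second over minutes.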

[12] = cAMP Responsive Elements (CRE) small molecule agonists, cell-based qHTS assay (AID 1963590)
In short: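 Agonist mode: compound added to CRE-bla HEK 293T cells (2,000/well, 18 h after plating) for 3 h at 37 C/5% CO2. Reporter activity detected via FRET beta-lactamase substrate, 2 h room-temperature loading.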

[13] = cAMP Responsive Elements (CRE) small molecule antagonists, cell-based qHTS assay (AID 1963591; active = well fitted inhibition curve with a large enough effect in the signal ratio in the repeat runs, not every such curve was filed as active; the % refers to the signal ratio)
In short: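 Antagonist mode: compounds are added alongside the adenylyl cyclase activator NKH477 (0.25 uM final) to CRE-bla HEK293T cells for 3 h. LiveBLAzer FRET substrate, 2 h at room temperature, reports bla expression.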

[14] = molecular target: Beta-2 adrenergic receptor (Homo sapiens) (UniProt P07550); assay: Adrenergic beta2 receptor (ADRB2) small molecule antagonists, cell-based qHTS assay (AID 1963592); also: series mostly up to about 92 µM; nearly all actives have a fitted effect of over 50% in size
Sequence of Beta-2 adrenergic receptor (Homo sapiens) (P07550 whole entry, looked up): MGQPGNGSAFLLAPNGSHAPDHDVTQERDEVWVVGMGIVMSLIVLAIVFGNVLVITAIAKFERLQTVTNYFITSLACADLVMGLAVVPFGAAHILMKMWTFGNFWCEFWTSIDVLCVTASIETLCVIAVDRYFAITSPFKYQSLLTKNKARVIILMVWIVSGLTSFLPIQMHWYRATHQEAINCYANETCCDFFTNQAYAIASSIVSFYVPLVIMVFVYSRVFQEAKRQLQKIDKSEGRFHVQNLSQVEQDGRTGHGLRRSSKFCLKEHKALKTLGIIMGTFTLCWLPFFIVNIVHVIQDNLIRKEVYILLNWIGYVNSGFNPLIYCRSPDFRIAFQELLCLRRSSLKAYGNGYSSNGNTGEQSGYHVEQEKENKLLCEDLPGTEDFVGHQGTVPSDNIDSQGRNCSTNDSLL
In short: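 Assay format: CHO-ADRB2 cells, 18-20hr seeding at 37C/5% CO2, then compound plus 1nM isoproterenol agonist mix for 0.5hr RT. Homogeneous time-resolved fluorescence cAMP detection after 1hr, expressed as 665/615 nm ratio.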

[15] = molecular target: Beta-2 adrenergic receptor (Homo sapiens) (UniProt P07550); assay: Adrenergic beta2 receptor (ADRB2) small molecule agonists, cell-based qHTS assay (AID 1963593);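 also: CHO cells stably overexpressing human ADRB2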
In short: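 CHO cells stably over-expressing ADRB2 were plated overnight at 37C, then dosed with compounds plus a stimulation mix containing 100uM IBMX and 25uM Ro-20-1724 for 0.5hr at room temperature. cAMP was measured by HTRF competition, 1hr.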

[16] = molecular target: D(2) dopamine receptor (Homo sapiens) (UniProt P14416); assay: Dopamine D2 receptor (DRD2) small molecule agonists, cell-based qHTS assay (AID 1963594); also: nearly all actives have a fitted effect of over 35% in size
Sequence of D(2) dopamine receptor (Homo sapiens) (P14416 whole entry, looked up): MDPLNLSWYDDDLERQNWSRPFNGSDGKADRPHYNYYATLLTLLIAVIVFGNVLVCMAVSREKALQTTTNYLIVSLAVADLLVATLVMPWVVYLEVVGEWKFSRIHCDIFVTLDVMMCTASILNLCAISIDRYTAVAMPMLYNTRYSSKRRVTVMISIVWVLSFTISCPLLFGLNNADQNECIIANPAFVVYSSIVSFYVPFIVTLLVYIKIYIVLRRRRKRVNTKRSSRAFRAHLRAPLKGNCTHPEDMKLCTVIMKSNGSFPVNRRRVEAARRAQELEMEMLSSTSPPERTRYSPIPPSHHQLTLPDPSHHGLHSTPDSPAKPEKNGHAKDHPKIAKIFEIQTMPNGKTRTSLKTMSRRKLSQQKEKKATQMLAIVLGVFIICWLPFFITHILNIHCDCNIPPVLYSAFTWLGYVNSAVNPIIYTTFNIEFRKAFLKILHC
In short: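 HEK293 cells stably expressing DRD2 were cultured 24 h at 37 C, then given Ro20-1724 (0.1 mM final) and compounds for 10 min at room temperature. NKH477 (200nM) was then added for 30 min. cAMP was read by HTRF.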

[17] = molecular target: D(2) dopamine receptor (Homo sapiens) (UniProt P14416); assay: Dopamine D2 receptor (DRD2) small molecule antagonists, cell-based qHTS assay (AID 1963595; active = well fitted inhibition curve with a large enough effect in the signal ratio in the repeat runs, with a control signal flat; the % refers to the signal ratio; also: potency is read from the fitted curve at half-maximal effect)
In short: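 Stable D2 receptor HEK293 line, 24 h after seeding. Compound preincubated 10 min, then quinpirole (12 nM) with forskolin analogue NKH477 (200 nM), 30 min, room temperature. Detection by time-resolved FRET of cAMP.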

[18] = p53 small molecule agonists, cell-based qHTS assay with rat liver microsomes: qHTS cell viability counter screen (AID 1963580); also: nearly all actives have a fitted effect of over 45% in size; also: potency is read from the fitted curve at half-maximal effect
In short: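 Luminescent ATP readout (CellTiter-Glo, 30 min at room temperature) reports viability of p53RE-bla HCT-116 cells after 16 h at 37 C with test compounds under metabolic activation by rat liver microsomes and NADPH at 0.5 mg/mL final each.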

[19] = p53 small molecule agonists, cell-based qHTS assay with human liver microsomes: qHTS cell viability counter screen (AID 1963579); also: nearly all actives have a fitted effect of over 45% in size; also: potency is read from the fitted curve at half-maximal effect
In short: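 Luminescent CellTiter-Glo read-out, 30 min at room temperature, gauged cytotoxicity in p53RE-bla cells exposed 16 h at 37 C to DMSO-dissolved compounds with metabolic activation by human liver microsomes and NADPH, each 0.5 mg/mL final.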

| SMILES | Potency [1] | Potency [2] | Potency [3] | Potency [4] | Potency [5] | Potency [6] | Potency [7] | Potency [8] | Potency [9] | Potency [10] | Potency [11] | Potency [12] | Potency [13] | Potency [14] | Potency [15] | Potency [16] | Potency [17] | Potency [18] | Potency [19] |
| --- | --- | --- | --- | --- | --- | --- | --- | --- | --- | --- | --- | --- | --- | --- | --- | --- | --- | --- | --- |
| COc1ccc(OC)c(C(O)CNC(=O)CN)c1 (stereo not drawn) | inactive | inactive | inactive | inactive | inactive | inactive | inactive | inactive | inactive | inactive | inactive | inactive | inactive | inactive | inactive | inactive | inactive | – | – |
| COc1ccc2nc(N)sc2c1 | inactive | inactive and 54.5 µM (active) | inactive | inactive | inactive | inactive | – | – | inactive | inactive | inactive | inactive | inactive | inactive | inactive | inactive | inactive | inactive | – |
| COC(=O)Nc1nc2ccc(S(=O)c3ccccc3)cc2[nH]1 (stereo not drawn) | inactive | inactive and 13.3 µM (active) | inactive | inactive | inactive | – | – | – | – | – | – | inactive | inactive | inactive | inactive | inactive | inactive | inactive | – |
| CCCN1C=CN(C)C1 | inactive | inactive | inactive | inactive | inactive | inactive | – | inactive | inactive | inactive | inactive | inactive | inactive | inactive | inactive | inactive | inactive | – | inactive |
| CCCCCOC(C)=O | inactive | 68.6 µM (active) | inactive | inactive | inactive | inactive | – | – | inactive | inactive | inactive | inactive | inactive | inactive | – | inactive | – | inactive | inactive |
| CCCCC(CC)COP(=O)(O)OCC(CC)CCCC (stereo not drawn) | 54.6 µM (active) and 54.5 µM (active) | inactive | inactive | inactive | inactive | 20.5 µM (active) and 25.7 µM (active) | – | inactive | inactive | inactive | inactive | – | inactive | – | – | inactive | inactive | 28.9 µM (active) | – |
| OCCNCCO | inactive | inactive | inactive | inactive | inactive | inactive | – | inactive | inactive | inactive | inactive | inactive | inactive | inactive | – | – | inactive | – | inactive |
| OC[C@H]1O[C@@](CO)(O[C@H]2O[C@H](CO)[C@@H](O)[C@H](O)[C@H]2O)[C@@H](O)[C@@H]1O | inactive | inactive | inactive | inactive | inactive | inactive | – | inactive | inactive | inactive | – | inactive | inactive | inactive | – | inactive | inactive | – | inactive |
| CC1COc2ccccc2N1C(=O)C(Cl)Cl (stereo not drawn) | inactive | 21.6 µM (active) | inactive | inactive | inactive | – | – | inactive | inactive | inactive | inactive | – | inactive | – | inactive | inactive | inactive | inactive | inactive |
| C=C(c1ccc(C(=O)O)cc1)c1cc2c(cc1C)C(C)(C)CCC2(C)C | 27.3 µM (active) and 23.7 µM (active) | inactive | inactive | inactive | inactive | inactive and 12.6 µM (active) | – | inactive | – | inactive and 18.3 µM (active) | inactive | – | inactive | inactive | inactive | inactive | inactive | inactive | – |
| O=C1Nc2ccccc2C1(c1ccc(O)cc1)c1ccc(O)cc1 | inactive | 386 nM (active) and 841 nM (active) | inactive | inactive | inactive | – | – | inactive | inactive | inactive | inactive | inactive | inactive | inactive | – | inactive | inactive | inactive | inactive |
| Clc1ccc2c(c1)C(N1CCNCC1)=Nc1ccccc1O2 | 61.1 µM (active) | inactive | inactive | inactive | inactive | – | – | – | – | – | – | inactive | inactive | inactive | – | inactive | 13.7 µM (active) and 8.41 µM (active) | inactive | – |
| Cn1sccc1=O | 43.3 µM (active) and 13.7 µM (active) | 13.7 µM (active) and 6.86 µM (active) | inactive | inactive | inactive | – | – | inactive | inactive | inactive | inactive | inactive | inactive | inactive | inactive | inactive | inactive | 18.2 µM (active) | 28.9 µM (active) and inactive |
| Nc1ccc2cc3ccccc3cc2c1 | inactive | inactive | inactive | inactive | inactive | inactive | – | inactive | inactive | – | inactive | – | – | inactive | inactive | inactive | inactive | inactive | – |
| CC(=O)[C@@]1(O)CC[C@H]2[C@@H]3CCC4=CC(=O)CC[C@]4(C)[C@H]3CC[C@@]21C | inactive | inactive | inactive | inactive | inactive | inactive | – | – | – | – | – | inactive | – | inactive | inactive | – | inactive | inactive | inactive |
| S=C(NC1CCCCC1)NC1CCCCC1 | 26.8 µM (active) and 24.3 µM (active) | 15.1 µM (active) | inactive | inactive | inactive | inactive | – | inactive | inactive | inactive | inactive | inactive | inactive | inactive | inactive | inactive | inactive | inactive | – |
| Nc1c(S(=O)(=O)O)cc(Br)c2c1C(=O)c1ccccc1C2=O | inactive and 30.6 µM (active) | inactive | inactive | inactive | inactive | inactive | – | inactive | inactive | – | inactive | inactive | inactive | inactive | – | inactive | inactive | inactive | – |
